The results in this text go back to the supplement of paper PMC4709259.

Structures can show the parent of a compound that is named as a salt. ± gives the standard deviation.

The assay concerns Jurkat. Nature of the assay: mean cell size (FSC-A) relative to DMSO control (fraction of control); higher = larger cells. Conditions: 48 h. In a few lines:
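Jurkat cells seeded at 600 cells/µl were incubated 1 h, then exposed for 48h to the Enzo Screen-Well FDA Approved Drug Library v2.0 at 25µM in 0.9% (v/v) final DMSO. Drugs that cut counts below 20% of controls were diluted 10-fold and retested, down to 25nM. Cell count and mean cell size (forward scatter area) were read on an Accuri C6 flow cytometer, relative to solvent-only controls. Plates held 6-12 controls; values are means of 3 biological replicates.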
`Nc1ccc(S(N)(=O)=O)cc1` [Sulfanilamide] (concentration: 25 µM) yielded a mean cell size of 0.925 ± 0.018. As for `CN1CCC(=C2c3ccccc3CC(=O)c3sccc32)CC1` [Ketotifen Fumarate] (concentration: 25 µM), the figure is 0.96 ± 0.017; as for `C[N+](C)(C)CC(=O)O` [Betaine] (concentration: 25 µM), 0.945 ± 0.047.

For the molecule `Cn1c(=O)c2c(ncn2C)n(C)c1=O` [Caffeine] (concentration: 25 µM), the mean cell size stood at 0.986 ± 0.046.

The molecule `C[N+]1(C)[C@@H]2CC[C@H]1C[C@@H](OC(=O)C(O)c1ccccc1)C2` (some centres not stated) [Homatropine Methylbromide] (concentration: 25 µM) had a mean cell size of 0.9418 ± 0.0067. Molecule `COC(=O)C1=C(C)NC(C)=C(C(=O)OCC(C)C)C1c1ccccc1[N+](=O)[O-]` (configuration not stated) [Nisoldipine] (concentration: 25 µM) showed a mean cell size of 1.09 ± 0.047. For the molecule `NC[C@H](O)c1ccc(O)c(O)c1` [Norepinephrine Bitartrate Monohydrate] (concentration: 25 µM), the mean cell size stood at 0.967 ± 0.024. Regarding `CC(=O)NO` [Acetohydroxamic Acid] (concentration: 25 µM), the mean cell size amounted to 1.02 ± 0.059.

Take `Nc1nc2c(ncn2COCCO)c(=O)[nH]1` [Acyclovir (Acycloguanosine) Zovirax] (concentration: 25 µM): the mean cell size was 0.977 ± 0.028.

As for `CCOC(=O)[C@H](CCc1ccccc1)N[C@@H](C)C(=O)N1[C@H](C(=O)O)C[C@H]2CCCC[C@@H]21` [Trandolapril] (concentration: 25 µM), the mean cell size came to 0.973 ± 0.044. `CCC[C@H](N[C@@H](C)C(=O)N1[C@H](C(=O)O)C[C@@H]2CCCC[C@@H]21)C(=O)OCC` [Perindopril Erbumine] (concentration: 25 µM) registered a mean cell size of 0.995 ± 0.051.

Molecule `Nc1ccc(C(=O)NCC(=O)O)cc1` [Aminohippurate·Na] (concentration: 25 µM) registered a mean cell size of 0.995 ± 0.044.

`CNC[C@H](O)c1cccc(O)c1` [Phenylephrine] (concentration: 25 µM) yielded a mean cell size of 0.999 ± 0.036.

As for `CN1CCN(C2=Nc3ccccc3Oc3ccc(Cl)cc32)CC1` [Loxapine Succinate] (concentration: 25 µM), the mean cell size was 0.908 ± 0.024. The figure for `OCCOCCN1CCN(C(c2ccccc2)c2ccc(Cl)cc2)CC1` (configuration not stated) [Hydroxyzine Dihydrochloride] (concentration: 25 µM) is 0.948 ± 0.021; for `CC(=O)N1CCN(c2ccc(OCC3COC(Cn4ccnc4)(c4ccc(Cl)cc4Cl)O3)cc2)CC1` (configuration not stated) [Ketoconazole] (concentration: 25 µM) it is 0.84 ± 0.013; for `CCCCCOC(=O)Nc1nc(=O)n([C@@H]2O[C@H](C)[C@@H](O)[C@H]2O)cc1F` [Capecitabine] (concentration: 25 µM) it is 0.957 ± 0.019. `CO/N=C(\C(=O)N[C@@H]1C(=O)N2C(C(=O)OCOC(=O)C(C)(C)C)=C(/C=C\c3scnc3C)CS[C@H]12)c1csc(N)n1` [Cefditoren Pivoxil] (concentration: 25 µM): the mean cell size came to 0.9999 ± 0.0094. As for `Cc1onc(-c2ccccc2Cl)c1C(=O)N[C@@H]1C(=O)N2[C@@H]1SC(C)(C)[C@@H]2C(=O)O` [Cloxacillin·Na] (concentration: 25 µM), the figure is 0.99 ± 0.031; as for `Cc1onc(-c2ccccc2)c1C(=O)N[C@@H]1C(=O)N2[C@@H]1SC(C)(C)[C@@H]2C(=O)O` [Oxacillin·Na] (concentration: 25 µM), 0.9367 ± 0.005; as for `CCOC(=O)c1ncn2c1CN(C)C(=O)c1cc(F)ccc1-2` [Flumazenil] (concentration: 25 µM), 0.95 ± 0.014. In the case of `CCCC(=O)Nc1ccc(OCC(O)CNC(C)C)c(C(C)=O)c1` (configuration not stated) [Acebutolol·HCl] (concentration: 25 µM), the mean cell size turned out to be 1.04 ± 0.041.

`Clc1ccc(C(Cn2ccnc2)OCc2csc3c(Cl)cccc23)c(Cl)c1` (configuration not stated) [Sertaconazole] (concentration: 25 µM): the mean cell size is 1.04 ± 0.05. `C[C@@H]1C[C@H]2[C@@H]3CCC4=CC(=O)C=C[C@]4(C)[C@@]3(F)[C@@H](O)C[C@]2(C)[C@H]1C(=O)CO` [Desoximetasone] (concentration: 25 µM) gave a mean cell size of 0.949 ± 0.035.

In the case of `COc1ccc(-c2ccc3cc(C(=O)O)ccc3c2)cc1C12CC3CC(CC(C3)C1)C2` [Adapalene] (concentration: 2.5 µM), the mean cell size is 1.1 ± 0.1. With `CCCCNc1cc(C(=O)O)cc(S(N)(=O)=O)c1Oc1ccccc1` [Bumetanide] (concentration: 25 µM), the mean cell size came out at 0.952 ± 0.015.

`COc1cccc2c1C(=O)c1c(O)c3c(c(O)c1C2=O)C[C@@](O)(C(C)=O)C[C@@H]3O[C@H]1C[C@H](N)[C@H](O)[C@H](C)O1` [Daunorubicin·HCl] (concentration: 25 nM) gave a mean cell size of 1.04 ± 0.037.
